# Data published in the supplement of paper PMC4022240.
# ± gives the standard deviation.
# T1: HaloTag-ATRX ADD domain (163-292)
# T1 chain: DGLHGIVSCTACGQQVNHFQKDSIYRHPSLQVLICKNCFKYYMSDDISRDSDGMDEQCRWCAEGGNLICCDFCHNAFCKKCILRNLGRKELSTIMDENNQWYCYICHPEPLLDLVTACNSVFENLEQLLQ
# How the values were obtained:
# Experiment in all cases: peptide microarray binding signal (635 nm), min-max normalized on array (fraction of array maximum); higher = stronger binding
# [1] = molecular target: T1, HaloTag-ATRX ADD domain (163-292)
# Procedure, shortened: (§1)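 An Axon GenePix 4000B scanned the arrays at 635 nm for signal and at 532 nm to catch misprints. Those arrays held histone 13-mer peptide–cellulose conjugates printed in triplicate on nitrocellulose with a Cy3 tracer, blocked overnight at 4°C and probed for 1 h at 4°C with biotin-labelled HaloTag reader fusions (10 nM to 1 μM) plus streptavidin-Alexa Fluor 647 or with rabbit histone antibodies (1:10,000 to 1:2,000) plus anti-rabbit Alexa 647. Each binding signal is a triplicate-spot mean intensity, scaled min-max within its library.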
# [2] = molecular target: HaloTag-ING2 PHD (mouse Ing2 200-280)
# Procedure, shortened: as §1
# [3] = molecular target: anti-H3K4me3 antibody ab8580
# Procedure, shortened: as §1
# [4] = molecular target: anti-H3K9me3 antibody ab8898
# Procedure, shortened: as §1
# [5] = peptide region: H3 5-17, peptide modifications: H3S10ph H3T11ph, binder concentration: 1:2,000 dilution
# [6] = peptide region: H3 5-17, peptide modifications: H3S10ph H3T11ph, binder concentration: 1:10,000 dilution
# [7] = peptide region: H3 11-23, peptide modifications: H3K14ac H3R17cit, binder concentration: 1:2,000 dilution
# [8] = peptide region: H3 11-23, peptide modifications: H3K14ac H3R17cit, binder concentration: 1:10,000 dilution
# [9] = peptide region: H3 11-23, peptide modifications: H3K14ac, binder concentration: 1:2,000 dilution
# [10] = peptide region: H3 11-23, peptide modifications: H3K14ac, binder concentration: 1:10,000 dilution
# [11] = peptide region: H3 11-23, peptide modifications: H3K14ac H3K18me3, binder concentration: 1:2,000 dilution
# [12] = peptide region: H3 11-23, peptide modifications: H3K14ac H3K18me3, binder concentration: 1:10,000 dilution
# [13] = peptide region: H3 11-23, peptide modifications: H3K14ac H3K18me1, binder concentration: 1:2,000 dilution
# [14] = peptide region: H3 11-23, peptide modifications: H3K14ac H3K18me1, binder concentration: 1:10,000 dilution
# [15] = peptide region: H3 11-23, peptide modifications: H3K14me1 H3K18ac, binder concentration: 1:2,000 dilution
# [16] = peptide region: H3 11-23, peptide modifications: H3K14me1 H3K18ac, binder concentration: 1:10,000 dilution
# [17] = peptide region: H3 5-17, peptide modifications: H3T11ph H3K14me2, binder concentration: 1:2,000 dilution
# [18] = peptide region: H3 5-17, peptide modifications: H3T11ph H3K14me2, binder concentration: 1:10,000 dilution
# [19] = peptide region: H3 5-17, peptide modifications: H3T11ph, binder concentration: 1:2,000 dilution
# [20] = peptide region: H3 5-17, peptide modifications: H3T11ph, binder concentration: 1:10,000 dilution
# [21] = peptide region: H3 5-17, peptide modifications: H3T11ph H3K14me3, binder concentration: 1:2,000 dilution
# [22] = peptide region: H3 5-17, peptide modifications: H3T11ph H3K14me3, binder concentration: 1:10,000 dilution
# [23] = peptide region: H3 5-17, peptide modifications: H3T11ph H3K14me1, binder concentration: 1:2,000 dilution
# [24] = peptide region: H3 5-17, peptide modifications: H3T11ph H3K14me1, binder concentration: 1:10,000 dilution
binder,measurement,setting,value
QTARKSTGGKAPR [H3 5-17 Q T A R K Sph Tph G G K A P R],peptide microarray binding signal,"[1]; peptide region: H3 5-17, peptide modifications: H3S10ph H3T11ph, binder concentration: 50 nM",0.00295 ± 9.8e-05
same,peptide microarray binding signal,"[1]; peptide region: H3 5-17, peptide modifications: H3S10ph H3T11ph, binder concentration: 500 nM",0.00695 ± 0.00038
same,peptide microarray binding signal,"[2]; peptide region: H3 5-17, peptide modifications: H3S10ph H3T11ph, binder concentration: 10 nM",0.00346 ± 9.7e-05
same,peptide microarray binding signal,"[2]; peptide region: H3 5-17, peptide modifications: H3S10ph H3T11ph, binder concentration: 100 nM",0.016 ± 0.0014
same,peptide microarray binding signal,[3]; [5],0.000302 ± 3.1e-06
same,peptide microarray binding signal,[3]; [6],0.000285 ± 3.1e-06
same,peptide microarray binding signal,[4]; [5],0.00107 ± 0.00014
same,peptide microarray binding signal,[4]; [6],0.000461 ± 8.7e-06
TGGKAPRKQLATK [H3 11-23 T G G Kac A P Rcit K Q L A T K],peptide microarray binding signal,"[1]; peptide region: H3 11-23, peptide modifications: H3K14ac H3R17cit, binder concentration: 50 nM",0.00671 ± 0.00027
same,peptide microarray binding signal,"[1]; peptide region: H3 11-23, peptide modifications: H3K14ac H3R17cit, binder concentration: 500 nM",0.013 ± 0.00041
same,peptide microarray binding signal,"[2]; peptide region: H3 11-23, peptide modifications: H3K14ac H3R17cit, binder concentration: 10 nM",0.018 ± 0.0015
same,peptide microarray binding signal,"[2]; peptide region: H3 11-23, peptide modifications: H3K14ac H3R17cit, binder concentration: 100 nM",0.0345 ± 0.0076
same,peptide microarray binding signal,[3]; [7],0.00517 ± 0.00085
same,peptide microarray binding signal,[3]; [8],0.00297 ± 0.00013
same,peptide microarray binding signal,[4]; [7],0.00171 ± 5.6e-05
same,peptide microarray binding signal,[4]; [8],0.00127 ± 1.3e-05
TGGKAPRKQLATK [H3 11-23 T G G Kac A P R K Q L A T K],peptide microarray binding signal,"[1]; peptide region: H3 11-23, peptide modifications: H3K14ac, binder concentration: 50 nM",0.0069 ± 0.00019
same,peptide microarray binding signal,"[1]; peptide region: H3 11-23, peptide modifications: H3K14ac, binder concentration: 500 nM",0.032 ± 0.0024
same,peptide microarray binding signal,"[2]; peptide region: H3 11-23, peptide modifications: H3K14ac, binder concentration: 10 nM",0.0291 ± 0.0036
same,peptide microarray binding signal,"[2]; peptide region: H3 11-23, peptide modifications: H3K14ac, binder concentration: 100 nM",0.0427 ± 0.0088
same,peptide microarray binding signal,[3]; [9],0.00429 ± 0.00017
same,peptide microarray binding signal,[3]; [10],0.00314 ± 0.00047
same,peptide microarray binding signal,[4]; [9],0.00606 ± 0.00038
same,peptide microarray binding signal,[4]; [10],0.00392 ± 0.00032
TGGKAPRKQLATK [H3 11-23 T G G Kac A P R Kme3 Q L A T K],peptide microarray binding signal,"[1]; peptide region: H3 11-23, peptide modifications: H3K14ac H3K18me3, binder concentration: 50 nM",0.00953 ± 0.0014
same,peptide microarray binding signal,"[1]; peptide region: H3 11-23, peptide modifications: H3K14ac H3K18me3, binder concentration: 500 nM",0.00948 ± 0.00024
same,peptide microarray binding signal,"[2]; peptide region: H3 11-23, peptide modifications: H3K14ac H3K18me3, binder concentration: 10 nM",0.00841 ± 0.00063
same,peptide microarray binding signal,"[2]; peptide region: H3 11-23, peptide modifications: H3K14ac H3K18me3, binder concentration: 100 nM",0.0201 ± 0.0018
same,peptide microarray binding signal,[3]; [11],0.931 ± 0.11
same,peptide microarray binding signal,[3]; [12],0.499 ± 0.075
same,peptide microarray binding signal,[4]; [11],0.0555 ± 0.018
same,peptide microarray binding signal,[4]; [12],0.016 ± 0.00022
TGGKAPRKQLATK [H3 11-23 T G G Kac A P R Kme Q L A T K],peptide microarray binding signal,"[1]; peptide region: H3 11-23, peptide modifications: H3K14ac H3K18me1, binder concentration: 50 nM",0.00759 ± 8.2e-05
same,peptide microarray binding signal,"[1]; peptide region: H3 11-23, peptide modifications: H3K14ac H3K18me1, binder concentration: 500 nM",0.012 ± 0.00073
same,peptide microarray binding signal,"[2]; peptide region: H3 11-23, peptide modifications: H3K14ac H3K18me1, binder concentration: 10 nM",0.0187 ± 0.0021
same,peptide microarray binding signal,"[2]; peptide region: H3 11-23, peptide modifications: H3K14ac H3K18me1, binder concentration: 100 nM",0.0405 ± 0.011
same,peptide microarray binding signal,[3]; [13],0.0114 ± 0.0027
same,peptide microarray binding signal,[3]; [14],0.00725 ± 0.00036
same,peptide microarray binding signal,[4]; [13],0.00275 ± 0.00016
same,peptide microarray binding signal,[4]; [14],0.00219 ± 0.0001
TGGKAPRKQLATK [H3 11-23 T G G Kme A P R Kac Q L A T K],peptide microarray binding signal,"[1]; peptide region: H3 11-23, peptide modifications: H3K14me1 H3K18ac, binder concentration: 50 nM",0.00715 ± 0.00026
same,peptide microarray binding signal,"[1]; peptide region: H3 11-23, peptide modifications: H3K14me1 H3K18ac, binder concentration: 500 nM",0.014 ± 0.00051
same,peptide microarray binding signal,"[2]; peptide region: H3 11-23, peptide modifications: H3K14me1 H3K18ac, binder concentration: 10 nM",0.014 ± 0.0016
same,peptide microarray binding signal,"[2]; peptide region: H3 11-23, peptide modifications: H3K14me1 H3K18ac, binder concentration: 100 nM",0.0363 ± 0.0088
same,peptide microarray binding signal,[3]; [15],0.007 ± 0.001
same,peptide microarray binding signal,[3]; [16],0.00331 ± 0.0003
same,peptide microarray binding signal,[4]; [15],0.00159 ± 1.9e-05
same,peptide microarray binding signal,[4]; [16],0.00127 ± 3.4e-05
QTARKSTGGKAPR [H3 5-17 Q T A R K S Tph G G Kme2 A P R],peptide microarray binding signal,"[1]; peptide region: H3 5-17, peptide modifications: H3T11ph H3K14me2, binder concentration: 50 nM",0.00216 ± 8e-05
same,peptide microarray binding signal,"[1]; peptide region: H3 5-17, peptide modifications: H3T11ph H3K14me2, binder concentration: 500 nM",0.00505 ± 0.00083
same,peptide microarray binding signal,"[2]; peptide region: H3 5-17, peptide modifications: H3T11ph H3K14me2, binder concentration: 10 nM",0.00239 ± 0.00024
same,peptide microarray binding signal,"[2]; peptide region: H3 5-17, peptide modifications: H3T11ph H3K14me2, binder concentration: 100 nM",0.00213 ± 0.00021
same,peptide microarray binding signal,[3]; [17],0.00496 ± 0.0019
same,peptide microarray binding signal,[3]; [18],0.00605 ± 0.0024
same,peptide microarray binding signal,[4]; [17],0.00177 ± 0.00016
same,peptide microarray binding signal,[4]; [18],0.00248 ± 0.00058
QTARKSTGGKAPR [H3 5-17 Q T A R K S Tph G G K A P R],peptide microarray binding signal,"[1]; peptide region: H3 5-17, peptide modifications: H3T11ph, binder concentration: 50 nM",0.0138 ± 0.005
same,peptide microarray binding signal,"[1]; peptide region: H3 5-17, peptide modifications: H3T11ph, binder concentration: 500 nM",0.014 ± 0.0037
same,peptide microarray binding signal,"[2]; peptide region: H3 5-17, peptide modifications: H3T11ph, binder concentration: 10 nM",0.0156 ± 0.0015
same,peptide microarray binding signal,"[2]; peptide region: H3 5-17, peptide modifications: H3T11ph, binder concentration: 100 nM",0.0409 ± 0.0057
same,peptide microarray binding signal,[3]; [19],0.0044 ± 0.0008
same,peptide microarray binding signal,[3]; [20],0.00553 ± 0.00047
same,peptide microarray binding signal,[4]; [19],0.00195 ± 7.3e-05
same,peptide microarray binding signal,[4]; [20],0.00254 ± 0.00012
QTARKSTGGKAPR [H3 5-17 Q T A R K S Tph G G Kme3 A P R],peptide microarray binding signal,"[1]; peptide region: H3 5-17, peptide modifications: H3T11ph H3K14me3, binder concentration: 50 nM",0.00257 ± 7.4e-05
same,peptide microarray binding signal,"[1]; peptide region: H3 5-17, peptide modifications: H3T11ph H3K14me3, binder concentration: 500 nM",0.00829 ± 0.00052
same,peptide microarray binding signal,"[2]; peptide region: H3 5-17, peptide modifications: H3T11ph H3K14me3, binder concentration: 10 nM",0.00418 ± 0.00034
same,peptide microarray binding signal,"[2]; peptide region: H3 5-17, peptide modifications: H3T11ph H3K14me3, binder concentration: 100 nM",0.00857 ± 0.0014
same,peptide microarray binding signal,[3]; [21],0.00848 ± 0.002
same,peptide microarray binding signal,[3]; [22],0.00582 ± 0.0016
same,peptide microarray binding signal,[4]; [21],0.0639 ± 0.0075
same,peptide microarray binding signal,[4]; [22],0.0181 ± 0.0023
QTARKSTGGKAPR [H3 5-17 Q T A R K S Tph G G Kme A P R],peptide microarray binding signal,"[1]; peptide region: H3 5-17, peptide modifications: H3T11ph H3K14me1, binder concentration: 50 nM",0.00301 ± 0.00011
same,peptide microarray binding signal,"[1]; peptide region: H3 5-17, peptide modifications: H3T11ph H3K14me1, binder concentration: 500 nM",0.00562 ± 0.00013
same,peptide microarray binding signal,"[2]; peptide region: H3 5-17, peptide modifications: H3T11ph H3K14me1, binder concentration: 10 nM",0.00466 ± 0.00013
same,peptide microarray binding signal,"[2]; peptide region: H3 5-17, peptide modifications: H3T11ph H3K14me1, binder concentration: 100 nM",0.00496 ± 0.00066
same,peptide microarray binding signal,[3]; [23],0.00106 ± 2.3e-05
same,peptide microarray binding signal,[3]; [24],0.0012 ± 3.2e-05
same,peptide microarray binding signal,[4]; [23],0.00112 ± 2.3e-05
same,peptide microarray binding signal,[4]; [24],0.000807
